# tim10-1 inh: growth inhibitors of tim10-1 mutant yeast, primary screen, luminescence, uHTS; 330,000 compounds, 2.2% hits; inhibition, % at 20 µM; S. cerevisiae tim10-1 ts strain growth, BacTiter-Glo, 24 h;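 active = inhibition of at least 40%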;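 also: mutant grown at 25 °C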
# NALP3 yeast inh: NALP3 inflammasome inhibitors in reconstituted yeast, primary screen, luminescence, uHTS; Yeast reconstituted NLRP3/ASC/caspase-1, beta-gal luminescence, 24 h; inhibition, % at 10 µM; 330,000 compounds, 0.39% hits; AID 2825, 2010;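 active = inhibition of 50% or more; inactive = inhibition below 50%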
# TIM10 inh: growth inhibitors of isogenic TIM10 control yeast, primary screen, counter-screen for tim10-1 yeast inhibitor project, luminescence, uHTS; S. cerevisiae TIM10 strain growth, BacTiter-Glo luminescence, 24 h; inhibition, % at 10 µM; 330,000 compounds, 1.4% hits; AID 463195, 2010;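 active = inhibition of 40% or more at the single tested concentration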;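 also: wild-type TIM10 isogenic control strain grown at permissive 25 °C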
# NALP1 yeast inh: NALP1 inflammasome inhibitors in reconstituted yeast, colorimetric, S. cerevisiae, triplicate retest. AID 2071, 2009. 280,000 compounds, 0.61% hits. S. cerevisiae NALP1/ASC/caspase-1 growth, X-gal OD620, 72 h. inhibition, % at 10 µM; in the data active = inhibition mostly above about 24%, no sharp cut-off; inactive = mostly below about 32%
# tim23-1 inh: growth inhibitors of tim23-1 mutant yeast, primary screen, luminescence, uHTS. inhibition, % at 20 µM. S. cerevisiae tim23-1 growth, BacTiter-Glo luminescence, 24 h. AID 463212, 2010. 330,000 compounds, 1.3% hits;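 active = growth inhibition of the mutant yeast at or above 50%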;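 also: temperature-sensitive mutant grown at 25 °C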
# PfHsp90 set2: growth inhibition of PfHsp90-expressing yeast, primary screen, antimalarial PfHsp90 inhibitor project, S. cerevisiae, BacTiter-Glo luminescence, single point, set 2 | 310,000 compounds, 0.32% hits | AID 504621, 2011 | inhibition, % at 9.4 µM | BacTiter-Glo ATP, 48 h; yeast lacking PDR1 and PDR3 efflux regulators;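 active = every replicate shows inhibition above about 80%, whatever the replicate mean, limit read from the data; inconclusive = mean inhibition reaches the set limit but some replicate falls short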
# tim10-1 conf: growth inhibitors of tim10-1 mutant yeast, confirmation, single concentration, luminescence, S. cerevisiae | 7,400 compounds, 56% hits | shares compounds with tim10-1 inh | S. cerevisiae tim10-1 ts strain growth, BacTiter-Glo, 24 h | AID 463213, 2010 | inhibition, % at 20 µM;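 active = inhibition of yeast growth at or above a set limit in either of two repeat tests at 20 µM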;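 also: tim10-1 mutant grown at permissive 25 °C to find synthetic lethal compounds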
# Numbers stand for hits; 0 = inactive; ? = inconclusive; - = no result given. In the library only some 4.2% were active in any assay of this set; here they are far more common.
SMILES,tim10-1 inh,NALP3 yeast inh,TIM10 inh,NALP1 yeast inh,tim23-1 inh,PfHsp90 set2,tim10-1 conf
COc1ccc(NC(=O)c2cccc(OC(F)F)c2)cc1Cl,0,0,0,0,0,0,-
CCOc1cccc(-c2cc(-c3n[nH]c(=S)n3CC)c3ccccc3n2)c1,53,0,0,0,0,0,0
Cc1cccc2c(=O)c(-c3ccc4c(c3)OCO4)c(NC(=O)c3ccco3)oc12,42,0,0,0,0,0,0
COc1cc(/C=C2\C(=N)N3N=C(S(=O)(=O)CC(C)C)SC3=NC2=O)ccc1OC(=O)c1ccco1,41,0,0,0,0,-,0
COC1=CC(=O)C(O)=C(CCCCCCC/C=C/CCCCCCCC2=C(O)C(=O)C=C(OC)C2=O)C1=O,43,0,0,-,0,0,38
Cc1ccc(C)c(NC(=O)c2nc(-c3ccccc3)n(-c3ccccc3)n2)c1,42.7,0,0,0,0,0,0
N/C(=N\OC(=O)CC(c1ccccc1)c1ccccc1)c1cccnc1,47,0,0,0,0,0,61
C#CC(C)(C)NC(=O)c1sccc1Oc1ccc(F)cc1[N+](=O)[O-],0,0,0,0,0,0,-
O=[N+]([O-])/C(C(Cl)=C(Cl)Cl)=C(\Sc1ccccc1)N1CCCCC1,44,0,0,0,0,0,35
CC(C)c1ccc(NC(=O)CCCN2C(=O)NC(C)(C)C2=O)cc1,57,0,0,-,0,0,0
Fc1ccccc1CNCCC(Cc1ccccc1)c1ccc2c(c1)OCO2 (stereo not given),47,0,0,0,0,0,0
NC(=O)CC[C@H](NC(=O)c1ccc(Cl)cc1)C(=O)NNC(=O)COc1cccc(Br)c1,0,0,0,-,0,0,-
Cc1ccc(C(C(=O)NC2CCCC2)N(CCCO)C(=O)Cn2nnc(-c3ccc(C)o3)n2)cc1 (stereo not given),0,0,0,0,0,0,-
CC(NC(=O)C1CC1)c1ccc(-c2ccccc2)cc1 (stereo not given),0,0,0,0,0,0,-
Cc1cccc(N2CCN(C(=O)CCC(=O)N3Cc4ccccc4Oc4ncccc43)CC2)c1C,54,0,0,0,0,0,0
COc1cc2ccccc2cc1C(=O)N(CCN(C)C)c1nc2c(C)cccc2s1,55.9,0,0,0,0,0,0
CC(C)CN(C(=O)CSc1nc2ccccc2[nH]1)C1CCS(=O)(=O)C1 (stereo not given),0,0,0,-,0,0,-
COc1cc(NC(=O)COc2ccc(C)c(C)c2)ccc1NC(=O)c1ccco1,0,0,0,0,0,0,-
Oc1ccccc1/C=N/NC(=S)NCCc1ccccc1,-,-,-,0,-,0,-
CC(O)[C@H]1CNC(=O)C(=O)N1CCC12CC3CC(CC(C3)C1)C2 (stereo not given in full),0,0,0,-,0,0,-
CCOC(=O)C1CCN(C(=O)c2oc3ccc4c(c3c2C)C(O)CC2(CCCCC2)O4)CC1 (stereo not given),54,0,0,0,0,0,33
CC(C)(C)OC(=O)N1CCC[C@H]1C(=O)N/N=C/c1ccc2ncccc2c1,0,0,0,0,0,0,-
CN(C)c1ccc(/C=C/C(=O)c2c(O)c3ccccc3oc2=O)cc1,0,0,0,-,0,0,-
O=C(CSCc1cc(=O)n2nc(C3CC3)sc2n1)Nc1ccccc1Cl,0,0,0,0,0,0,-
COc1cc(/C=C(\C#N)c2nc3c(s2)CCCC3)ccc1O,44,0,0,0,0,-,0
SMILES,tim10-1 inh,NALP3 yeast inh,TIM10 inh,NALP1 yeast inh,tim23-1 inh,PfHsp90 set2,tim10-1 conf
O=C(NCc1ccccc1F)c1cccc(S(=O)(=O)N2CCCCCC2)c1,0,0,0,-,0,0,-
Nc1nc2ccc(S(=O)(=O)N3CCCCC3)cc2s1,40,0,0,0,0,0,0
O=C(CSc1nnc(NC(=O)c2cccc(F)c2)s1)NC1CCCC1,0,0,0,0,0,0,-
C#CCNC(=O)C1=C[C@@H](c2coc3ccccc3c2=O)C[C@@H](OCc2ccc(CO)cc2)O1,0,0,0,0,0,0,-
COc1ccc(/C=C/C(=O)N2CCCc3ccccc32)cc1,47,0,0,0,0,0,0
COC(=O)c1nn(-c2ccc(OC)cc2)c(=O)cc1O,0,0,0,0,0,0,-
COc1ccc(CC(=O)O/N=C(\N)Cc2cccc3ccccc23)cc1OC,58,0,0,0,0,0,48
CN1C(=O)/C(=C\c2ccccc2OCc2ccccc2)SC1=S,0,0,0,0,0,0,-
CN(CC(=O)Nc1ccc(N2CCOCC2)cc1)C(=O)CSc1ccc(F)cc1,0,0,0,-,0,-,-
Cc1nn(-c2ccc(Cl)c(Cl)c2)c(=O)c2ccccc12,0,0,0,0,0,0,-
COCCNC(=O)C(c1ccc(OC)cc1)N(CCOC)C(=O)CCC(=O)Nc1nccs1 (stereo not given),0,0,0,0,0,0,-
CC(=O)Nc1ccc(S(=O)(=O)NC(CSc2ccc(C(=O)O)cc2[N+](=O)[O-])C(=O)O)cc1 (stereo not given),0,0,0,0,0,0,-
N/C(CCS(=O)(=O)c1ccc(Cl)cc1)=N\OC(=O)c1ccccc1C(F)(F)F,64,0,0,0,0,0,78
CCOC(=O)/C=C/C(=O)N1CCc2ccccc21,47,0,0,0,0,0,40
Cc1ccc(CNC(=O)c2cc(-c3ccccc3)nn2CC2CC(c3cccc([N+](=O)[O-])c3)=NO2)cc1 (stereo not given),0,0,0,-,0,0,-
CN(Cc1ccccc1F)C(=O)CN1c2cccc3cccc(c23)S1(=O)=O,0,0,0,-,0,0,-
Cc1ccc(C)c(NC(=S)NNC(=O)c2cc3c(s2)CCC(C)C3)c1 (stereo not given),44,0,0,0,0,0,34
O=C(C1CC1)N1CCc2cc(S(=O)(=O)N3CCOCC3)ccc21,0,0,0,0,0,0,-
CCc1nc2cc(Cl)c(Cl)cc2[nH]1,41,0,0,0,0,0,37
COc1ccc(OC)c(NC(=O)C2CC(=O)N(c3ccc(Br)cc3)C2)c1 (stereo not given),43,0,0,-,0,0,0
O=C(Nc1ccc(Br)cc1F)c1sccc1-n1cccc1,0,0,0,0,0,-,-
CCCC(C)C(=O)Nc1nc(C)c(-c2csc(Nc3ccc(Cl)cc3)n2)s1 (stereo not given),44,0,0,0,0,0,0
CCCCN(CCCC)C(=O)c1cc(Cl)ccc1[N+](=O)[O-],0,0,0,0,0,0,-
Cc1sc(NC(=O)c2ccco2)c(C(c2ccc(F)cc2)N2CCN(C)CC2)c1C (stereo not given),56,0,0,0,0,-,0
N#CCC(CNc1ncc(C(F)(F)F)cc1Cl)OC(=O)c1cccc(C(F)(F)F)c1 (stereo not given),42,0,0,0,0,0,0

# Compound activity from PubChem.
